The text below walks through data of article PMC7862700, “An all-to-all approach to the identification of sequence-specific readers for epigenetic DNA modifications on cytosine”.

Assay in all cases: DAPPL (digital affinity profiling via proximity ligation, sequencing); 10 mM Tris-HCl pH 7.5, 50 mM NaCl, 1 mM DTT, 4% glycerol, room temperature, 30 min; GST-TFs on glutathione beads, 16-mer random dsDNA library, 0.1% formaldehyde crosslink after washing; high values mean tight binding
Holding throughout (details): protein: recombinant; tags: N-terminal GST; dsDNA, one strand shown

For one assay, the target named is T1, FLI1 (Homo sapiens, UniProt Q01543 1-452).
T1 sequence: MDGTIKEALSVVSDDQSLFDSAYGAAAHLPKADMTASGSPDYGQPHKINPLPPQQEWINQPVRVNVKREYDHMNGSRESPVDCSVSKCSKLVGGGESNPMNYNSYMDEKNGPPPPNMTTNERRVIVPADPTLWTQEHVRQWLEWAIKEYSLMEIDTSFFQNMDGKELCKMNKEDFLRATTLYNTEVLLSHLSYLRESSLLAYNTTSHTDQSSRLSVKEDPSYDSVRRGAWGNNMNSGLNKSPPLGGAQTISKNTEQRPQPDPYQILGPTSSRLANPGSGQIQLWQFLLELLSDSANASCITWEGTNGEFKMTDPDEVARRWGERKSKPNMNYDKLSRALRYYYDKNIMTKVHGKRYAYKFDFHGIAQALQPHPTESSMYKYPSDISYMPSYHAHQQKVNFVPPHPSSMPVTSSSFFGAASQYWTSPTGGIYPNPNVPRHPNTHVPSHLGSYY
In outline:
(§1)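 Each value of binding signal is a hexamer's read frequency for a factor divided by the same hexamer's frequency in the tag-only sample. Barcoded, bead-captured GST fusions of human transcription factors made in yeast were pooled with that sample and incubated with 200 nmole of a random double-stranded 16-mer DNA library in Tris/NaCl/DTT/glycerol buffer at room temperature for 30 min. Washing, 0.1% formaldehyde crosslinking, proximity ligation, PCR and Illumina NextSeq500 sequencing followed.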

The target in a further assay is T2, ELK1 (Homo sapiens, UniProt P19419 1-428).
T2 sequence: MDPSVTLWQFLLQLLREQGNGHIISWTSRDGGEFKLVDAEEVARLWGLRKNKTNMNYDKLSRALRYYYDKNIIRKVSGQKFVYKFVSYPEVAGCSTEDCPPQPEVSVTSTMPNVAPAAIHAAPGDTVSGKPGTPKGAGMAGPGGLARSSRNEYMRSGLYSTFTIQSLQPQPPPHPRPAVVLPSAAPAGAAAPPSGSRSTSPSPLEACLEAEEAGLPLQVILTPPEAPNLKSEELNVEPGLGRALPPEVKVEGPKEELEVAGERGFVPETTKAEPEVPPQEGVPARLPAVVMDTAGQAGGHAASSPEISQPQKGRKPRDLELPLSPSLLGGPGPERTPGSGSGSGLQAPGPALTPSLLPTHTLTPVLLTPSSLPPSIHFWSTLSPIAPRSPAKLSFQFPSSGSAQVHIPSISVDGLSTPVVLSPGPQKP
The essentials: as §1

The target in a further assay is T3, GABPA (Homo sapiens, UniProt Q06546 1-454).
T3 sequence: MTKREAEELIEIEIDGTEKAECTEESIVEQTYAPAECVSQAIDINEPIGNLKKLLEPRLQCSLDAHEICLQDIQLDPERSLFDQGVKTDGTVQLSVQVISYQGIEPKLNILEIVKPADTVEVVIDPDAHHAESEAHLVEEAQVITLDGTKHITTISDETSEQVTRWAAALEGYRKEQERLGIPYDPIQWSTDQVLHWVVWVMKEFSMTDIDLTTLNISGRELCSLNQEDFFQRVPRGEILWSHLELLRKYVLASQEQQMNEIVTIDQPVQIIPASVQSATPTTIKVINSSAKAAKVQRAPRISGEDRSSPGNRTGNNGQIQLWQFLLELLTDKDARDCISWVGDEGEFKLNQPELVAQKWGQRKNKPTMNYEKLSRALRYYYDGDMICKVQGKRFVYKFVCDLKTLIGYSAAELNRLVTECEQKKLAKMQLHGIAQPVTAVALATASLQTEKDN
The essentials:
as §1

The target in a further assay is T4, ERG (Homo sapiens, UniProt P11308 1-479).
T4 sequence: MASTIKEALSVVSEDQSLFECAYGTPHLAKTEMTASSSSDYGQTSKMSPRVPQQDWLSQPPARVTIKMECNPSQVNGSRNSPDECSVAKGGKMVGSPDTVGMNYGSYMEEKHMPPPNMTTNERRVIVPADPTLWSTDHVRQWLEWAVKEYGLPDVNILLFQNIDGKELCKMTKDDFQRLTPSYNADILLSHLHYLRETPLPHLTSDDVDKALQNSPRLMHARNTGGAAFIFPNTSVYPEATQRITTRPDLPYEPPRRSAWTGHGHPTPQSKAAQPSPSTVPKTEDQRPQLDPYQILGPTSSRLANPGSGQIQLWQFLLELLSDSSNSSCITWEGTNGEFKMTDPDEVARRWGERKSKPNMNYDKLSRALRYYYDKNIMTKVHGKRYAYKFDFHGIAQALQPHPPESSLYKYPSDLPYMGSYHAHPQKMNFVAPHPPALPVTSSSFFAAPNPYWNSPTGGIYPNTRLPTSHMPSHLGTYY
In outline: as §1

A further assay addresses ELF1 (Homo sapiens, UniProt P32519 1-619). The essentials: as §1
Another assay has as its target T5, EHF (Homo sapiens, UniProt Q9NZC4 1-300).
T5 sequence: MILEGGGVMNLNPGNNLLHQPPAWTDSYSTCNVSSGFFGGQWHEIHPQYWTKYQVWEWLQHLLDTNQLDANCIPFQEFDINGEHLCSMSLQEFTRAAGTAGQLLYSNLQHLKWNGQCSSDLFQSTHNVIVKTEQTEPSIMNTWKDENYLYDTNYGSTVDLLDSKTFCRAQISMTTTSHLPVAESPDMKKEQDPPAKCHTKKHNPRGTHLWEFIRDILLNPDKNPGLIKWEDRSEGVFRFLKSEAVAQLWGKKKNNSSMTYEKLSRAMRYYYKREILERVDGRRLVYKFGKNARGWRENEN
The essentials: as §1

In another assay the target is SPI1 (Homo sapiens, UniProt P17947 1-270). The essentials:
as §1

The target of the next assay is SPIB (Homo sapiens, UniProt Q01892 1-262). In outline:
as §1

The target of a further assay is T6, ELK3 (Homo sapiens, UniProt P41970 1-407).
T6 sequence: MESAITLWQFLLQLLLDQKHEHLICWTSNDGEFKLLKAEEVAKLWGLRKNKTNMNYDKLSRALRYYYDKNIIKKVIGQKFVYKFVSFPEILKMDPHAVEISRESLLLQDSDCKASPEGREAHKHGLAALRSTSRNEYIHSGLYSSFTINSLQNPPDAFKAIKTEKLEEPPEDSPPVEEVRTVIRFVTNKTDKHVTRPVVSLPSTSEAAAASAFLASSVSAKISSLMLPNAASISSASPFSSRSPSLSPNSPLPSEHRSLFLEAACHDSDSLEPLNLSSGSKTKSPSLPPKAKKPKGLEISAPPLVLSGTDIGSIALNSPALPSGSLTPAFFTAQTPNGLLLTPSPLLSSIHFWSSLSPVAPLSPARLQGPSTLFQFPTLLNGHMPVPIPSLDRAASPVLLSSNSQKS
The essentials:
as §1

A further assay concerns the target T7, FEV (Homo sapiens, UniProt Q99581 1-238).
T7 sequence: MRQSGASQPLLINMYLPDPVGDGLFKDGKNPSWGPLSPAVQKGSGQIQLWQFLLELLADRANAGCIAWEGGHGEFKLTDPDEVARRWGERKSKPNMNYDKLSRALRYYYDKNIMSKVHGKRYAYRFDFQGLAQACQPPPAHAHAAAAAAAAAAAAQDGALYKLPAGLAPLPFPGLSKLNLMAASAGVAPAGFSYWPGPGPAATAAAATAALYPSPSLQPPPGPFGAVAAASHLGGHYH
In outline: as §1

A further assay deals with ETV5 (Homo sapiens, UniProt P41161 1-510). The essentials: as §1
A further assay has as its target T8, SPIC (Homo sapiens, UniProt Q8N5J4 1-248).
T8 sequence: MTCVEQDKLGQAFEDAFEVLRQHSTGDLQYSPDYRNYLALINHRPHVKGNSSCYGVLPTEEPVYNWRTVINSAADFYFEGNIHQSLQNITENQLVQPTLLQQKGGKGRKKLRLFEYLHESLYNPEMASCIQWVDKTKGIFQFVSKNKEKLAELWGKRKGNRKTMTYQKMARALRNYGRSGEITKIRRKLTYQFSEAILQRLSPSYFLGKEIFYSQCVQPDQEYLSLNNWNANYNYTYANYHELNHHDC
The essentials: as §1

A further assay addresses ELF4 (Homo sapiens, UniProt Q99607 1-663). The essentials: as §1
A further assay deals with T9, ELK4 (Homo sapiens, UniProt P28324-2 1-405).
T9 sequence: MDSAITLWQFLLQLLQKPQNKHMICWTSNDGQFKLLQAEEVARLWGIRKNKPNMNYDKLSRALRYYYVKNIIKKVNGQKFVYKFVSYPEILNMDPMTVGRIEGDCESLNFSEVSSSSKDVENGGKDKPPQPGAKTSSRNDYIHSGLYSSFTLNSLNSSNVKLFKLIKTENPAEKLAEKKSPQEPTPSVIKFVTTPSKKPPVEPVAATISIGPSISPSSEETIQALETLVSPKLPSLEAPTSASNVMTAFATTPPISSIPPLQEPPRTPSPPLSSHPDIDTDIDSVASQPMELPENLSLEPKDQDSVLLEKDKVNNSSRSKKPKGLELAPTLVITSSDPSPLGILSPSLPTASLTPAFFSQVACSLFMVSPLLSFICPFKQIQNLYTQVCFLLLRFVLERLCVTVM
In outline: as §1

Another assay has as its target T10, ETV2 (Homo sapiens, UniProt O00321 1-342).
T10 sequence: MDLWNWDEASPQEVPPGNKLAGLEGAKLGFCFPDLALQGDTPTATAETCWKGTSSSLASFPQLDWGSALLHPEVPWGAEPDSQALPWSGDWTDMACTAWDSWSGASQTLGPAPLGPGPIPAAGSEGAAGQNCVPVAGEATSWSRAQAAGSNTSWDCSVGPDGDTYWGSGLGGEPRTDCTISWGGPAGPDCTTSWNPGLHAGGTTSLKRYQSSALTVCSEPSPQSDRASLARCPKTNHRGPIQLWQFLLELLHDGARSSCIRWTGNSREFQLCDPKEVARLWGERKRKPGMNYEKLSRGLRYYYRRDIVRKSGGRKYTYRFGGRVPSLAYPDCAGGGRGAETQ
The essentials:
as §1

A further assay has as its target T11, ELF3 (Homo sapiens, UniProt P78545 1-371).
T11 sequence: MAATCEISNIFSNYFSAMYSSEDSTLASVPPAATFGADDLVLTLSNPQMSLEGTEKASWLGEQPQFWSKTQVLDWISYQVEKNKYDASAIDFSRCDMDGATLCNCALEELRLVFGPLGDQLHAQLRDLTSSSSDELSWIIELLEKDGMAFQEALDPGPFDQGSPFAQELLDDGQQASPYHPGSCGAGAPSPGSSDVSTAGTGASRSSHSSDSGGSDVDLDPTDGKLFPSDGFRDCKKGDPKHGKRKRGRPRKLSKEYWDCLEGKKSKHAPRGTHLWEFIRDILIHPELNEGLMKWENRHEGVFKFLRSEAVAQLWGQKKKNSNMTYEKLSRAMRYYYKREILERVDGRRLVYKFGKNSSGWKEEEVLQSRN
The essentials: as §1

In a further assay the target is ETV1 (Homo sapiens, UniProt P50549 1-477). In outline:
as §1

ETV5, sequence (P41161 whole entry): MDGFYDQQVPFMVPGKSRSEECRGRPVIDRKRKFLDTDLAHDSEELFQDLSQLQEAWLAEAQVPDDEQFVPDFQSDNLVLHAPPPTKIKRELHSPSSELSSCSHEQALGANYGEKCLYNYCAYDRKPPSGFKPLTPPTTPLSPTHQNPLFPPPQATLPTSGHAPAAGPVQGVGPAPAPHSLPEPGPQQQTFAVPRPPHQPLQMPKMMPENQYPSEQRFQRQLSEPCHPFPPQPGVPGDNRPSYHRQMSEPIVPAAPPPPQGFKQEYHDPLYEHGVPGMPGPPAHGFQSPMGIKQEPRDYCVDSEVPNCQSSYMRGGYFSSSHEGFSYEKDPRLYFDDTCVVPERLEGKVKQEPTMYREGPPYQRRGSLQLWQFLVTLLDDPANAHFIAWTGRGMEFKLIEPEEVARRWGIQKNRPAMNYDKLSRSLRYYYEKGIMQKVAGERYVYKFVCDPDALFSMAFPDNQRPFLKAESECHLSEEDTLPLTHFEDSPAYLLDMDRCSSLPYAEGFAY
ELF4, sequence (Q99607 whole entry): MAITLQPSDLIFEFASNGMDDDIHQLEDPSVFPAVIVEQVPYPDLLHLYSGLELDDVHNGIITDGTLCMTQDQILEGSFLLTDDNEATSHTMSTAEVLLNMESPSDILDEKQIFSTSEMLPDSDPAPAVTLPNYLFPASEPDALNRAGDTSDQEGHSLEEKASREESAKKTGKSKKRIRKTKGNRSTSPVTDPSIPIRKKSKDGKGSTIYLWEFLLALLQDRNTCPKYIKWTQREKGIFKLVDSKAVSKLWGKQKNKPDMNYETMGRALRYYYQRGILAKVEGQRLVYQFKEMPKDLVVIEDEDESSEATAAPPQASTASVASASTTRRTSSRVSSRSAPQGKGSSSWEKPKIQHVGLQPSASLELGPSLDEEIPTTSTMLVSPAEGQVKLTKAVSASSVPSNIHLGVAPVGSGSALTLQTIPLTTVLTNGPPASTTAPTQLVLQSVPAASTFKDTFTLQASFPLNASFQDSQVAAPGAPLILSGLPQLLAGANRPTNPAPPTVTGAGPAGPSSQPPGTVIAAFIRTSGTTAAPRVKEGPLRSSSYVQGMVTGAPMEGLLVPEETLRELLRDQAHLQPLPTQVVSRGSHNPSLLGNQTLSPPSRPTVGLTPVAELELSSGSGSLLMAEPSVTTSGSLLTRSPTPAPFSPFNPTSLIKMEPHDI
ETV1, sequence (P50549 whole entry): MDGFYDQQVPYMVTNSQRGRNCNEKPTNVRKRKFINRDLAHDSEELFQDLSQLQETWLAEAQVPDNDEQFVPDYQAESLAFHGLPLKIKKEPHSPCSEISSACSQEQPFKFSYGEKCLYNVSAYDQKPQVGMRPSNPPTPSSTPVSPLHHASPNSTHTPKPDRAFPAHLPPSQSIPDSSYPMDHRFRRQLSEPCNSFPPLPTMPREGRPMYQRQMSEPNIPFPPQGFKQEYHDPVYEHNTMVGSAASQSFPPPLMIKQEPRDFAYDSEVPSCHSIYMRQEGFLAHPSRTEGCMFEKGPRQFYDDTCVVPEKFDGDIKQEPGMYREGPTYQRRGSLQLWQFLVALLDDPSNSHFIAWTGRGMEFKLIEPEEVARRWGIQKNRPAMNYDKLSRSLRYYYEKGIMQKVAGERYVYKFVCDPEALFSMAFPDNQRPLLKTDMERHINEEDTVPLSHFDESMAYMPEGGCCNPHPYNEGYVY
SPIB, sequence (Q01892 whole entry): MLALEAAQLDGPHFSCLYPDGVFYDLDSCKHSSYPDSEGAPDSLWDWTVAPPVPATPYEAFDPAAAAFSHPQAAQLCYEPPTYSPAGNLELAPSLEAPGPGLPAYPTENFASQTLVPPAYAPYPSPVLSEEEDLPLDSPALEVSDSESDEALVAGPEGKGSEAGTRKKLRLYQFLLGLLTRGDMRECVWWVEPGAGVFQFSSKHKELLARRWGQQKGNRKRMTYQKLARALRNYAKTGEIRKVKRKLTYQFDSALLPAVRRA
ELF1, sequence (P32519 whole entry): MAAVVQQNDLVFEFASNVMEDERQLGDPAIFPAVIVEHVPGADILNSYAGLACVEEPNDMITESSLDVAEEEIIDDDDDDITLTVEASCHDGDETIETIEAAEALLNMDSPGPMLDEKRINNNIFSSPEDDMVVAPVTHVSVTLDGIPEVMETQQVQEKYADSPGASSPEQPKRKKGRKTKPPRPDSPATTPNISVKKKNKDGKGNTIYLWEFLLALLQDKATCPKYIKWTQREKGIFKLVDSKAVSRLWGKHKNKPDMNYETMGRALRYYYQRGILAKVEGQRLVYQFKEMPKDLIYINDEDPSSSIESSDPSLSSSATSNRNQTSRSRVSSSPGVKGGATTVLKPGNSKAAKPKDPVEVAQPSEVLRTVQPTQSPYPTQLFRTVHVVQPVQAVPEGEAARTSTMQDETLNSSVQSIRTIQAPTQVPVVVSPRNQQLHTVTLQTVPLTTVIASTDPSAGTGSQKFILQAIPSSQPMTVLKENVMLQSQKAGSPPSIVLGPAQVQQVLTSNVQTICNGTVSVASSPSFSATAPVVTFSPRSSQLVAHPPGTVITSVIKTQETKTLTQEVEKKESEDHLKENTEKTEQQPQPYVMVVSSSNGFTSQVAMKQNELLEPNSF

With CCCTGC, the binding signal with FLI1 is 1.11 fold enrichment (6-mer frequency, TF over GST control); in the assay with ELK1 it was 1.22 fold enrichment (6-mer frequency, TF over GST control); in the assay with GABPA, 1.12 fold enrichment (6-mer frequency, TF over GST control); in the assay with ERG it was 1.21 fold enrichment (6-mer frequency, TF over GST control); with ELF1, 1.26 fold enrichment (6-mer frequency, TF over GST control); with EHF it was 1.17 fold enrichment (6-mer frequency, TF over GST control). Also, the binding signal in the assay with SPI1 was 1.2 fold enrichment (6-mer frequency, TF over GST control); with SPIB, 1.16 fold enrichment (6-mer frequency, TF over GST control); with ELK3 it was 1.18 fold enrichment (6-mer frequency, TF over GST control); with FEV, 1.14 fold enrichment (6-mer frequency, TF over GST control); with ETV5 it was 1.18 fold enrichment (6-mer frequency, TF over GST control); with SPIC it was 1.25 fold enrichment (6-mer frequency, TF over GST control). For the same sequence, the binding signal was 1.38 fold enrichment (6-mer frequency, TF over GST control) with ELF4; 1.21 fold enrichment (6-mer frequency, TF over GST control) in the assay with ELK4; 1.05 fold enrichment (6-mer frequency, TF over GST control) in the assay with ETV2; 1.12 fold enrichment (6-mer frequency, TF over GST control) with ELF3; 1.22 fold enrichment (6-mer frequency, TF over GST control) with ETV1.
